Source: PubChem
Sampled rows, rich in hits. Any-hit rate of the full collection: about 10%.
MCF10A rerep: induces DNA re-replication in MCF 10a normal breast cells | MCF 10A DNA re-replication, Hoechst nuclear intensity, 48 h | Potency, µM (doses to about 46.1 µM), without a hit: at the top dose activity, positive = re-replication, usual class: activators | 2.9% of 350,000 active | AID 624296; further: % of control where 0% means no effect; nearly all actives have a fitted effect of over 50% in size
KB-3-1 tox: kills parental KB-3-1 adenocarcinoma cells | KB-3-1 viability, CellTiter-Glo ATP luminescence, 72 h | Potency, µM (series often up to 46.1 µM), usual class: cytotoxic | 1.4% of 400,000 active | AID 1347075; further: on the % scale 0 is the no-effect control and ±100 the full control effect; nearly all actives have a fitted effect of over 60% in size
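KB-3-1 cells, DMEM (no phenol red) + 10% FBS; compound by pin transfer, 72 h, 37 °C. Readout: CellTiter-Glo luminescence after 10 min. Data normalized, curve-fitted.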
SW480 rereplic: inducers of DNA re-replication in SW480 colon cancer cells. SW480 DNA re-replication, Hoechst DNA content imaging, 48 h. Potency, µM (series often up to 46.1 µM), without a hit: at the top dose re-replication activation, usual class: activators. 1.8% of 340,000 active; further: % of control where 0% means no effect; nearly all actives have a fitted effect of over 55% in size
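Cells (250 per well) received 23 nL compound or DMSO by pin tool and were kept 48 hr at 37 C, 5% CO2. Nuclei were then stained with Hoechst for 40 min and scanned for DNA content.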
Gal4-VP16 FLuc: counter-screen for ROR gamma inhibitors: Gal4-VP16 reporter; Drosophila S2 Gal4-VP16 UAS-luciferase, luminescence, 20 h; Potency, µM (doses to about 53.6 µM), inactives show at the highest dose activity, negative = inhibition, most hits filed as inhibitors; 3.5% of 310,000 active; AID 2546;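 further: Gal4-VP16 expression switched on by copper sulfate through the metallothionein promoter; on the % scale 0 is the no-effect control and ±100 the full control effect; nearly all actives have a fitted effect of over 50% in size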
RORgamma inh: blocks mouse ROR gamma transcriptional activity. Drosophila S2 Gal4-RORgamma UAS-luciferase reporter, 20 h. Potency, µM (top dose mostly 53.6 µM), for the others: top-dose activity change, negative = inhibition, most hits filed as inhibitors. 5.4% of 310,000 active. AID 2551. P51450; further: on the % scale 0 is the no-effect control and ±100 the full control effect; nearly all actives have a fitted effect of over 60% in size
Target sequence (P51450 whole entry, looked up, the tested form may be a part): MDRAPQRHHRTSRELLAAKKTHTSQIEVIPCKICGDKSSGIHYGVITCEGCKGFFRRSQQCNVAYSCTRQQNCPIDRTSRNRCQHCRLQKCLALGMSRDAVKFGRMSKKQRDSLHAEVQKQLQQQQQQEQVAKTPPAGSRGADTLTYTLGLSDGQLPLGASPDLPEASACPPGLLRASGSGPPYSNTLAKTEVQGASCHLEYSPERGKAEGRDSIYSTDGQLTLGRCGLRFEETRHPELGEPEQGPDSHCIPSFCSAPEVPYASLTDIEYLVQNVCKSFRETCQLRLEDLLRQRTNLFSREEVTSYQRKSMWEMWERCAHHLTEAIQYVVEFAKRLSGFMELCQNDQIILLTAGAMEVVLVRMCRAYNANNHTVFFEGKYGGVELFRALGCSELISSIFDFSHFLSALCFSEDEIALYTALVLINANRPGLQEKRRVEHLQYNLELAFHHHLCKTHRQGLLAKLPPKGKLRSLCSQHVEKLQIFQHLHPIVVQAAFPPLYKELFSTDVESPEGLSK
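ROR gamma transcriptional activity was tracked as Gal4-UAS luciferase output in stably transfected Drosophila Schneider cells, with compound added 1 hr before 700 uM copper sulfate induction and a 20 hr ambient-temperature incubation.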
KB-V1 MDR tox: kills drug-selected multidrug resistant KB-V1 cells | KB-V1 MDR cells viability, CellTiter-Glo, 72 h | Potency, µM (top dose mostly 46.1 µM), actives largely listed as cytotoxic | 3.4% of 400,000 active | AID 1347076; further: on the % scale 0 is the no-effect control and ±100 the full control effect; nearly all actives have a fitted effect of over 60% in size
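Following 72 h at 37 degrees C with compound, KB-V1 cell viability was read by CellTiter-Glo luminescence, medium being phenol-red-free DMEM plus 10% FBS; concentration-response parameters came from normalized, curve-fitted qHTS data.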
* marks the source's active call; other numbers are inactive results; i = inactive; ? = inconclusive; / = not tested or not shown; [ ] = another dose, or the depositor's remark. The call rests on the fitted dose curve; in most records, active means well fitted curve in the direction sought with a large enough effect; inconclusive means small, poorly fitted or top-dose-only effect, or another doubt; inactive means no such curve, though single readings can be large; an effect the other way counts as inactive or inconclusive. Potency means the concentration at half of the fitted maximal effect.

SMILES | MCF10A rerep | KB-3-1 tox | SW480 rereplic | Gal4-VP16 FLuc | RORgamma inh | KB-V1 MDR tox
O=C1NN=COc2ccccc21 | 8% | i | 1% | -5% | 13µM* | ?
COc1cc2cc3c4c(cc(OC)c(OC)c4c2cc1OC)CCN3C | / | / | / | -6% | 2.8µM* | /
CCN1CCN(C(=O)c2c(C)nn(-c3ccc(F)cc3)c2-n2cccc2)CC1 | / | i | / | / | / | i
N#CC1=C(S)N(c2ccccc2)C(c2ccc(-c3ccc(Cl)c(Cl)c3)o2)NC1=O (centres undefined) | 3% | i | 2% | ? | 10µM* | i
COc1cc(OC)cc(C(=O)NCC(=O)N2CC=C(c3ccccc3)CC2)c1 | ? | 5.8µM* | 7.3µM* | / | / | 7.3µM*
Cc1ccc2nc(/C=C/c3ccc(N(C)C)cc3)ccc2c1 | / | i | / | / | / | ?
Cc1cccc(CSc2nc(-c3cccc(C)c3)nc3c2Cc2c(CO)cnc(C)c2O3)c1 | / | i | / | / | / | i
Cc1ccccc1OCc1nnc(SCc2cc(=O)c3cc(F)ccc3[nH]2)n1C | / | 21µM* | / | / | / | i
Cc1ccccc1Cn1c(SCc2ccc(C(=O)NC3CCCCC3)cc2)nc2ccncc21 | / | i | / | / | / | i
CC1CCN(C(=O)COC(=O)c2ccccc2NCCO)CC1 | / | i | / | / | / | i
Nc1c(Cl)cc(N=Nc2ccccc2)cc1Cl | 23µM* | i | 21% | / | / | i
COc1ccccc1N1CCN(C(CNC(=O)C(=O)NCCCN(C)C)c2cccnc2)CC1 (centres undefined) | / | i | / | / | / | i
COc1ccc(CN2CCN(c3ccc(F)cc3)CC2)c(OC)c1OC | -5% | ? | ? | -16% | ? | 8.2µM*
COc1ccc(C)cc1NC(=O)C(NCC1CCCO1)c1ccccc1 (centres undefined) | ? | i | 28% | 2% | 8% | 16µM*
COc1cc(Cl)c(C)cc1Nc1nc2ccccc2c2nnc(C)n12 | / | i | / | / | / | i
Cc1cccc(N2C(=O)CC(Sc3nc(C)c4c(n3)CCCC4)C2=O)c1 (centres undefined) | 12% | i | 5.8µM* | 4% | 13% | 16µM*
CC(=O)OCCc1c2ccccc2c(CCCN(C)C)c2ccccc12 | 18µM* | i | ? | / | / | i
Cc1ccc2c(NC(=S)NC(=O)c3ccccc3)cccc2n1 | 4% | i | -5% | ? | 16µM* | i
Cc1ccc(Nc2nnc(SC/C(O)=C(\C#N)c3nc4ccccc4[nH]3)s2)c(C)c1 | ? | i | 10% | ? | ? | i
Nc1nc(C(=O)N2CCOCC2)nn1S(=O)(=O)c1ccc(Cl)cc1 | -1% | i | 1% | 1% | -23% | i
CCCOc1ccc(NC(=O)CC2C(=O)N(CC)C(=S)N2Cc2cccs2)cc1 (centres undefined) | 8% | ? | 17% | 5% | ? | 15µM*
O=C1NC2(CCCCC2)N=C1c1ccc(F)cc1 | -8% | i | -5% | 10% | 1% | i
COC(=O)c1sc(NC(=O)C2CCCO2)c(C(=O)OC)c1C (centres undefined) | 2% | i | -4% | 0% | 3% | i
CCCCN1C(=O)C(CC(=O)NC2CCCCC2)CC(C(=O)N(C)C)=C1C (centres undefined) | / | i | / | / | / | i
COC(=O)c1sc(-c2ccc(C(C)(C)C)cc2)cc1NC(=O)CSCC(=O)O | 15µM* | i | -18% | -28% | -35% | ?
CCCCNC(=O)NC1(C(F)(F)F)Oc2ccccc2O1 | ? | ? | -2% | 1% | -6% | i
COC(=O)[C@H]1[C@H]2C[C@@H]3c4[nH]c5ccccc5c4CCN3C[C@H]2C[C@@H](OC(=O)c2cc(OC)c(OC)c(OC)c2)[C@@H]1OC | -19% | / | ? | ? | 7.1µM* | /
Cc1cc(C)c(S(=O)(=O)c2ccc(Cl)cc2)c(Cl)n1 | -1% | i | -2% | -3% | -4% | i
CC(=O)Oc1ccc(C(=O)Nc2cccc(NC(=O)c3ccco3)c2)cc1 | 6.5µM* | i | -52% | 10% | 21% | i
